Source: PubChem BioAssay (NCI)
About 83,000 compounds went through this panel and 20% of them were active in at least one assay; those are over-represented in the sample as a whole.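 Single-dose data. Exposure time 48 hours. Values below 10 considered active.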 Active and inactive are the calls of the source.

Tested on: HL-60(TB) leukemia
Experiment: NCI-60 one-dose screen, 48 h (100 = growth as untreated, 0 = no growth, -100 = all killed)
Conditions: 10 µM unless noted

Structure (SMILES): COc1ccc(C2SCC(=O)N2NC(=O)c2ccc(NC(=O)c3ccccn3)cc2)cc1OC (configuration not stated)
- growth: 110% (inactive)

Structure (SMILES): F
- growth: 28.1% [6.87 mM] (inactive)

Structure (SMILES): O=C(Nc1ccc(I)cc1F)c1cc(F)ccc1O
- growth: -30.7% (active)

Structure (SMILES): COc1ccc(/C=c2\c(=O)n(-c3ccccc3)c3nn4c(=O)c(=O)[nH]nc4n23)cc1
- growth: 112% (inactive)

Structure (SMILES): CC(C)c1ccc(-n2c(=S)[nH]c3sc4cc(O)ccc4c3c2=O)cc1
- growth: 99.4% (inactive)

Structure (SMILES): COc1cc(C2=Nc3c/c(=C\c4c(O)[nH]c5ccc(Cl)cc45)ccc3=N2)cc(OC)c1OC
- growth: 11.8% (inactive)

Structure (SMILES): COc1ccc(-c2cc3cnc4ccccc4c3oc2=O)cc1
- growth: 94.2% (inactive)

Structure (SMILES): COc1ccc(N2CCN(CC(=O)N3CCN(c4nnc(-c5ccc(Cl)cc5)c(-c5ccc(Cl)cc5)n4)CC3)CC2)cc1
- growth: -19.9% (active)

Structure (SMILES): O=C(N/N=C/c1ccc(Cl)cc1Cl)c1ccc2nc(-c3ccc(Cl)cc3)[nH]c2c1
- growth: 5.77% (active)

Structure (SMILES): Nc1cc2c(cc1N)-c1cc(N)c(N)cc1C2
- growth: 103% (inactive)

Structure (SMILES): COc1ccc(/C=C2\CCC3C(CCCC34OCCO4)C2=O)cc1 (configuration not stated)
- growth: 78.3% (inactive)

Structure (SMILES): CC(C)CCC[C@@H](C)[C@H]1CC[C@H]2[C@@H]3CC[C@H]4C/C(=N/O)CC[C@]4(C)[C@H]3CC[C@]12C
- growth: 104% (inactive)

Structure (SMILES): C[C@@H]1C(=O)N(C[C@H](Cc2ccccc2)NC(=O)OCc2ccccc2)[C@]1(Cc1ccccc1)C(=O)OC(C)(C)C
- growth: 81.5% (inactive)

Structure (SMILES): O=C(Cn1ccnc1)NC(c1ccccc1)c1ccccc1
- growth: 96.7% (inactive)

Structure (SMILES): COc1cc2cc(c1Cl)N(C)C(=O)C[C@H](OC(=O)[C@H](C)N(C)C(=O)CCS)C[C@]1(C)O[C@H]1[C@H](C)[C@@H]1C[C@@](O)(NC(=O)O1)[C@H](OC)/C=C/C=C(\C)C2
- growth: -28% (active)

Structure (SMILES): CC1C=CC(OC(=O)C(C)(O)CCC(O)(C(=O)OC2CC(O)C(C(C)C)CC2(C)O)C(C)C)(C(C)C)CC1 (configuration not stated)
- growth: -50.8% [4.63 µM] (active)

Structure (SMILES): NC(=O)NC(=O)c1ccc(Cl)cc1
- growth: 95% (inactive)

Structure (SMILES): O=C1c2ccccc2-c2nccc3cc(Cl)nc1c23
- growth: 1.84% (active)

Structure (SMILES): CC(C)(C)c1cc(Br)cc(C(C)(C)C)c1O
- growth: 94.1% (inactive)

Structure (SMILES): Clc1nc(Oc2ccccc2)nc(-c2cn(-c3ccccc3)c3ccccc23)n1
- growth: 63.2% (inactive)

Structure (SMILES): COc1ccc(-c2nnc(COc3ccc(NC(=O)Nc4ccccc4)cc3F)o2)cc1
- growth: 86.8% (inactive)

Structure (SMILES): CC(=O)Nc1ccc(CC#N)cc1Br
- growth: 123% (inactive)

Structure (SMILES): CCN(CC)CCNC(=O)C(F)(F)C(F)(F)C(F)(F)F
- growth: 108% (inactive)

Structure (SMILES): COc1ccc2c(c1)c(C(=O)c1nc(-c3cn(C)c4ccccc34)no1)cn2C
- growth: 92% (inactive)

Structure (SMILES): COC(=O)[C@H](Cc1cn(C)cn1)NC(=O)[C@H](CC(=O)OCc1ccccc1)NC(=O)Nc1cc(C(F)(F)F)cc(C(F)(F)F)c1
- growth: -68.9% [100 µM] (active)

Structure (SMILES): CCOC(=O)n1cc(-c2nonc2-c2cn(C)c3ncccc23)c2cc(F)ccc21
- growth: 92.8% (inactive)

Structure (SMILES): c1coc2occoc=2o1
- growth: 102% (inactive)

Structure (SMILES): N=C(N)c1ccc(-c2ccc(-c3cccs3)o2)cc1
- growth: -28.5% (active)

Structure (SMILES): O=C(/C=C/C12c3ccccc3C(c3ccccc31)C1C(=O)NC(=O)C12)c1ccco1 (configuration not stated)
- growth: 8.34% (active)

Structure (SMILES): O=C(N/N=C/c1c(Cl)cccc1Cl)c1ccc(C(F)(F)F)nc1Nc1cccc(C(F)(F)F)c1
- growth: -44.5% (active)

Structure (SMILES): CC1=CC(C)(C)Nc2ccc(Cc3ccc4c(c3)C(C)=CC(C)(C)N4)cc21
- growth: 122% (inactive)

Structure (SMILES): N=C(N)c1ccc(-c2ccc(-c3ccc(Cl)cc3Cl)o2)nc1
- growth: -26.7% (active)

Structure (SMILES): c1ccc(CN2C(c3ccccc3)=Nc3ccccc3C2c2c[nH]c3ccccc23)cc1 (configuration not stated)
- growth: 19.6% (inactive)

Structure (SMILES): Nc1n[nH]c2cccc(C#Cc3cccc(NC(=O)c4cc(F)cc(C(F)(F)F)c4)c3)c12
- growth: 37.7% (inactive)

Structure (SMILES): O=C(/C=C/c1cccc(Cl)c1)c1cccc(OCCCCOc2cccc(C(=O)/C=C/c3cccc(Cl)c3)c2)c1
- growth: 84.6% (inactive)

Structure (SMILES): COc1ccc(-c2cc(-c3nnc(SCC(=O)Nc4ccc(/C(C)=N\O)cc4)n3-c3ccccc3)c3cc(OC)ccc3n2)cc1
- growth: 31.8% (inactive)

Structure (SMILES): COc1cc(/C=N/O)nc(-c2ccccn2)c1
- growth: -13.5% (active)

Structure (SMILES): COCCOCCOCc1n(Cc2ccc3ccccc3n2)c2ccccc2[n+]1Cc1ccc2ccccc2c1
- growth: -68% (active)

Structure (SMILES): CN(C)CCC(=O)c1ccc([N+](=O)[O-])cc1
- growth: 114% (inactive)

Structure (SMILES): COc1cc(-c2nc(NC(C)=O)sc2-c2ccnc(NCCNS(=O)(=O)c3ccccc3)n2)ccc1Cl
- growth: -22.3% (active)

Structure (SMILES): O=[N+]([O-])c1ccc(N/N=C/c2ccccc2O)nc1
- growth: 0.837% (active)

Structure (SMILES): COc1ccc(S(=O)(=O)NCCNc2nccc(-c3c(-c4cccc(N)c4)nc4sccn34)n2)cc1
- growth: 116% (inactive)

Structure (SMILES): CC(CN1CCCCC1)C(=O)c1ccccc1 (configuration not stated)
- growth: 103% (inactive)

Structure (SMILES): CCCCCN1CCN(C(CC(=O)c2ccccc2)C(=O)c2ccccc2)CC1 (configuration not stated)
- growth: 60.4% (inactive)

Structure (SMILES): O=S(=O)(NCCNc1nccc(-c2c(-c3ccc(F)c(O)c3)nc3sccn23)n1)c1ccccc1
- growth: 71% (inactive)

Structure (SMILES): Cc1nnc(N/N=C/c2ccc([N+](=O)[O-])o2)[nH]c1=O
- growth: -34.8% (active)

Structure (SMILES): Cc1cccc(CN(Nc2ccccc2)c2ccccc2)n1
- growth: 91.9% (inactive)

Structure (SMILES): CCCOc1ccc(/C=N/Nc2cc(C)nc3ccc(Cl)cc23)cc1
- growth: -48% (active)

Structure (SMILES): CCN(CC)c1ccc(-c2cc(-c3cc(OC)c(OC)c(OC)c3)nc(N3CCOCC3)c2C#N)cc1
- growth: -43.4% (active)

Structure (SMILES): c1csc(-c2c3ccc(=[N+]4CCCCC4)cc-3oc3cc(N4CCCCC4)ccc23)c1
- growth: -35.5% (active)

Structure (SMILES): O=C(Nc1cccc(Cl)c1)Oc1c(Br)c(Br)c(Br)c(Br)c1Br
- growth: 88.4% (inactive)

Structure (SMILES): Cc1ccc2oc(=O)cc(C3C(C#N)=C(N)Oc4c3ccc3ccccc43)c2c1 (configuration not stated)
- growth: 53.1% (inactive)

Structure (SMILES): Nc1cc2ccncc2c2ccccc12
- growth: 90% (inactive)

Structure (SMILES): COc1ccc2nc(-c3ccc(Cl)cc3)cc(-c3nnc(SC/C(=N/O)c4ccccc4)o3)c2c1
- growth: 82% (inactive)

Structure (SMILES): O=c1ccn(C2OC(F)(CO)C(O)C2F)c(=O)[nH]1 (configuration not stated)
- growth: 114% (inactive)

Structure (SMILES): COC(=O)C(O)c1ccccc1 (configuration not stated)
- growth: 109% (inactive)

Structure (SMILES): Cn1c(C(N)=O)cc2c1-c1nc(NC3CCCCC3)ncc1CCC2
- growth: 105% (inactive)

Structure (SMILES): COc1ccc(-c2nc3ccccn3c2-c2nc3ccc(Cl)cc3[nH]2)cc1
- growth: 74.8% (inactive)

Structure (SMILES): N=C(N)c1ccc(-c2ccc(-c3cncc4ccccc34)s2)s1
- growth: 13.6% (inactive)

Structure (SMILES): Nc1nc2c(c3ncncc13)C(c1cccc(C(F)(F)F)c1)Cc1ncncc1-2 (configuration not stated)
- growth: 10.7% (inactive)

Structure (SMILES): C=C(C)C1CCC(=C)C2CCC3(C)OC12/C=C(/COC(C)=O)CCC3O (configuration not stated)
- growth: 90.8% (inactive)

Structure (SMILES): CCC(=O)Nc1cc2c(cc1Cl)-c1ccccc1C2
- growth: 39.4% (inactive)

Structure (SMILES): CC1=C(C(=O)c2ccccc2)C(c2ccc3c(c2)OCO3)NC(=S)N1 (configuration not stated)
- growth: 2.6% (active)

Structure (SMILES): COc1ccc(Nc2ncccc2NC(=O)c2cn(Cc3cccc(Oc4ccccc4)c3)nn2)cc1OC
- growth: 55.8% (inactive)

Structure (SMILES): Nc1cccc(-c2nc3sccn3c2-c2ccnc(NCCCNS(=O)(=O)c3ccc(C(F)(F)F)cc3)n2)c1
- growth: -18.5% (active)

Structure (SMILES): N=C(N)c1nn(C2OC(CO)C(O)C2O)c2nc[nH]c(=O)c12 (configuration not stated)
- growth: -25.2% (active)

Structure (SMILES): O=S(=O)(Nc1ccsc1-c1nc(-c2ccccc2)no1)c1cc(Cl)cc(Cl)c1
- growth: 119% (inactive)

Structure (SMILES): COC(=O)C(N)CC(C)C (configuration not stated)
- growth: 94.6% (inactive)

Structure (SMILES): CC(C)CSc1ncnc2nc[nH]c12
- growth: 133% (inactive)

Structure (SMILES): CCN(CC)CCC(=O)Nc1ccc(Cn2nnc3c2C(=O)c2nnn(Cc4ccc(NC(=O)CCN(CC)CC)cc4)c2C3=O)cc1
- growth: -36.4% (active)

Structure (SMILES): CN[C@@H]1C[C@H]2O[C@@](C)([C@@H]1OC)n1c3ccccc3c3c4c(c5c6ccccc6n2c5c31)C(=O)N[C@H]4O
- growth: -40.8% (active)

Structure (SMILES): COc1ccc(/C=N/Nc2cc(=O)[nH]c3ccc(Cl)cc23)cc1
- growth: 45.3% (inactive)

Structure (SMILES): CNc1ccc(Nc2cccc(C)c2)c2c1C(=O)c1ccccc1C2=O
- growth: 80.6% (inactive)

Structure (SMILES): N#CC1=C(N)Oc2c(ccc3ccccc23)C1c1cc(=O)oc2ccc(Cl)cc12 (configuration not stated)
- growth: -10.1% (active)

Structure (SMILES): CCOC(=O)c1ccc(C(C)(C)C)cc1
- growth: 90.4% (inactive)

Structure (SMILES): CC(C)n1c(/C=C/[C@@H](O)C[C@@H](O)CC(=O)O)c(-c2ccc(F)cc2)c2ccccc21
- growth: 91.4% (inactive)

Structure (SMILES): CC[N+](CC)=c1ccc2nc3c(cc(NCc4ccccc4)c4ccccc43)oc-2c1
- growth: -41.2% (active)

Structure (SMILES): CCCCCC/C=C\CCCCCCCCCc1cc(O)cc(OC)c1O
- growth: -44.7% (active)

Structure (SMILES): O=C(Oc1c(Cl)c(Cl)c(Cl)c(Cl)c1Cl)C1CCCN1C(=O)OCc1ccccc1 (configuration not stated)
- growth: -12.5% (active)

Structure (SMILES): O=C(O)c1cn(C2CC2)c2cc(N3CCN(C(=O)C[n+]4cccc5ccccc54)CC3)c(F)cc2c1=O
- growth: 99.1% (inactive)

Structure (SMILES): CN1CCC(CNc2cc(C3(C(=O)Nc4cc(C(=O)Nc5ccc(Cl)c(C(F)(F)F)c5)ccc4F)CC3)ncn2)CC1
- growth: -7.85% (active)

Structure (SMILES): CCN(CC)Cc1cc(Nc2ccnc3cc(Cl)ccc23)ccc1OC
- growth: 86% (inactive)

Structure (SMILES): O=C(Oc1ccc(Cl)cc1[N+](=O)[O-])Oc1ccc(Cl)cc1[N+](=O)[O-]
- growth: 95.7% (inactive)

Structure (SMILES): C/C(CC(C)C)=N/NC(N)=S
- growth: 86.5% (inactive)

Structure (SMILES): CC(C)(C)n1cc(-c2ccnc(NCCNS(=O)(=O)c3ccccc3)c2)c(-c2cccc(O)c2)n1
- growth: 45% (inactive)

Structure (SMILES): Cn1nc(CC#N)c2c(=N)n(N)cnc21
- growth: 84.4% (inactive)

Structure (SMILES): N#CC1c2ccccc2-c2ccccc2N1C(=O)c1ccccc1 (configuration not stated)
- growth: 21.6% (inactive)
